Measured values reported in PubChem BioAssay AID1159580 (chemical genetic matrix, 2015).
About 2,000 (36%) of roughly 5,500 compounds were called active. Roughly 18% stayed inconclusive and do not appear here. No stated cut-off is given here; in the data, active means normalized growth mostly below about 0.91 (no sharp cut-off); inconclusive means no clear call, values can overlap the other calls; inactive means mostly above about 0.92. This is one part of the list.

Test: chemical genetic growth profiling, strain panel (AID 1159580);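 further: tested at 20 µM; growth read once vehicle control cultures reached saturation at 30 °C; 1 = growth at the plate median or of vehicle wells; lower values mean less growth of the strain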
Details: S. cerevisiae deletion strains, growth OD

Measured: normalized growth

COc1ccc(C[C@H]2NC[C@H](O)[C@H]2OC(C)=O)cc1
active: locus YKL160W, strain elf1, hits give low values 0.776 | locus YKL190W, strain CNB1, hits give low values 0.206 | locus YKR001C, strain vps1, hits give low values 0.367 | locus YLL001W, strain dnm1, hits give low values 0.884 | locus YLL026W, hits give low values 0.807 | locus YLR027C, strain aat2, hits give low values 0.659 | locus YLR039C, strain RIC1, hits give low values 0.567 | locus YLR058C, strain SHM2, hits give low values 0.61 | locus YLR221C, strain rsa3, hits give low values 0.853 | locus YLR258W, strain gsy2, hits give low values 0.734 | locus YLR262C, strain YPT6 (second series), hits give low values 0.769 | locus YLR262C, strain YPT6, hits give low values 0.386 | locus YLR268W, strain sec22, hits give low values 0.854 | locus YLR330W, strain CHS5, hits give low values 0.87 | locus YLR342W, strain FKS1 (second series), hits give low values 0.126 | locus YLR342W, strain FKS1, hits give low values 0.412 | locus YLR357W, strain rsc2, hits give low values 0.826 | locus YLR370C, strain arc18, hits give low values 0.877 | locus YLR371W, strain rom2, hits give low values 0.728 | locus YLR418C, strain cdc73, hits give low values 0.28 | locus YML016C, strain PPZ1, hits give low values 0.625 | locus YML032C, strain rad52, hits give low values 0.868 | locus YMR058W, strain fet3, hits give low values 0.891 | locus YMR125W, strain sto1, hits give low values 0.862 | locus YMR205C, strain PFK2, hits give low values 0.692 | locus YMR223W, strain ubp8, hits give low values 0.723 | locus YMR231W, strain pep5, hits give low values 0.752 | locus YMR263W, strain SAP30, hits give low values 0.852 | locus YMR307W, strain GAS1, hits give low values 0.237 | locus YNL067W, strain RPL9B, hits give low values 0.663
inactive: locus YKL009W, strain mrt4, hits give low values 0.966 | locus YKL068W, hits give low values 0.998 | locus YKL085W, strain MDH1 (second series), hits give low values 1.01 | locus YKL085W, strain MDH1, hits give low values 1.01 | locus YKR026C, strain gcn3, hits give low values 0.985 | locus YKR091W, strain srl3, hits give low values 1 | locus YLL041C, strain sdh2, hits give low values 0.986 | locus YLR102C, strain apc9, hits give low values 1.01 | locus YLR113W, strain HOG1, hits give low values 0.977 | locus YLR320W, strain mms22, hits give low values 0.957 | locus YLR384C, strain iki3, hits give low values 1 | locus YML120C, strain ndi1, hits give low values 0.98 | locus YML124C, strain tub3, hits give low values 0.988 | locus YMR078C, strain ctf18, hits give low values 1.02 | locus YMR129W, hits give low values 0.961
